{"source": "the supplement of paper PMC8728848", "assay_in_all_cases": "glycan array binding signal (z-score within array); higher = stronger binding", "settings_in_all_cases": "glycan notation: IUPAC condensed, linker removed", "key": {"[1]": {"test_system": "Fuc(a1-2)[Gal(a1-3)]Gal(b1-4)[Fuc(a1-3)]GlcNAc", "procedure,_shortened": "(§1)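 Negative Z-scores can be read as non-binding. The Z-score is calculated within each array and then averaged across arrays of one protein sequence at different concentrations or buffers and across linkers. Arrays, 3228 in all, were curated from the Consortium for Functional Glycomics database and kept only where the protein sequence was available.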"}, "[2]": {"test_system": "Fuc(a1-2)[GalNAc(b1-3)]Gal", "procedure,_shortened": "as §1"}, "[3]": {"test_system": "Fuc(a1-3)[Gal(b1-4)]Glc6S", "procedure,_shortened": "as §1"}, "[4]": {"test_system": "Fuc(a1-2)[GalNAc(a1-3)]Gal(b1-3)GlcNAc(b1-2)Man(a1-3)[Fuc(a1-2)[GalNAc(a1-3)]Gal(b1-3)GlcNAc(b1-2)Man(a1-6)]Man(b1-4)GlcNAc(b1-4)GlcNAc", "procedure,_shortened": "as §1"}, "[5]": {"test_system": "Fuc(a1-2)[GalNAc(a1-3)]Gal(b1-3)GlcNAc(b1-2)Man(a1-3)[Fuc(a1-2)[GalNAc(a1-3)]Gal(b1-3)GlcNAc(b1-2)Man(a1-6)]Man(b1-4)GlcNAc(b1-4)[Fuc(a1-6)]GlcNAc", "procedure,_shortened": "as §1"}, "[6]": {"test_system": "Fuc(a1-2)[GalNAc(a1-3)]Gal(b1-4)GlcNAc(b1-3)GalNAc", "procedure,_shortened": "as §1"}, "[7]": {"test_system": "Fuc(a1-2)[GalNAc(a1-3)]Gal(b1-4)GlcNAc(b1-6)GalNAc", "procedure,_shortened": "as §1"}, "[8]": {"test_system": "Fuc(a1-2)[GalNAc(a1-4)]Gal(b1-4)GlcNAc", "procedure,_shortened": "as §1"}, "[9]": {"test_system": "Fuc(a1-2)[GalNAc(a1-3)]Gal(b1-4)GlcNAc(b1-2)Man(a1-3)[Fuc(a1-2)[GalNAc(a1-3)]Gal(b1-4)GlcNAc(b1-2)Man(a1-6)]Man(b1-4)GlcNAc(b1-4)GlcNAc", "procedure,_shortened": "as §1"}, "[10]": {"test_system": "Fuc(a1-2)[Gal(a1-3)]Gal(b1-4)[Fuc(a1-3)]Glc", "procedure,_shortened": "as §1"}, "[11]": {"test_system": "Fuc(a1-2)[Gal(a1-4)]Gal(b1-4)GlcNAc", "procedure,_shortened": "as §1"}, "[12]": {"test_system": "Fuc(a1-2)[GalNAc(a1-3)]Gal(b1-3)GalNAc(b1-3)Gal(a1-4)Gal(b1-4)Glc", "procedure,_shortened": "as §1"}, "[13]": {"test_system": "Fuc(a1-2)[GalNAc(a1-3)]Gal(b1-4)GlcNAc(b1-3)Gal(b1-4)GlcNAc", "procedure,_shortened": "as §1"}, "[14]": {"test_system": "Fuc(a1-2)[GalNAc(a1-3)]Gal(b1-3)GlcNAc", "procedure,_shortened": "as §1"}, "[15]": {"test_system": "Fuc(a1-2)[GalNAc(a1-3)]Gal", "procedure,_shortened": "as §1"}, "Fuc(a1-3)GlcNAc": {"test_system": "Fuc(a1-3)GlcNAc", "procedure,_shortened": "as §1"}, "[16]": {"test_system": "Fuc(a1-2)[GalNAc(a1-3)]Gal(b1-4)GlcNAc(b1-2)Man(a1-3)[Fuc(a1-2)[GalNAc(a1-3)]Gal(b1-4)GlcNAc(b1-2)Man(a1-6)]Man(b1-4)GlcNAc(b1-4)[Fuc(a1-6)]GlcNAc", "procedure,_shortened": "as §1"}, "[17]": {"test_system": "Fuc(a1-2)[GalNAc(a1-3)]Gal(b1-4)GlcNAc", "procedure,_shortened": "as §1"}, "[18]": {"test_system": "Fuc(a1-2)[GalNAc(a1-3)]Gal(b1-4)[Fuc(a1-3)]GlcNAc(b1-3)GalNAc", "procedure,_shortened": "as §1"}, "[19]": {"test_system": "Fuc(a1-2)[GalNAc(a1-3)]Gal(b1-3)GalNAc(a1-3)[Fuc(a1-2)]Gal(b1-4)GlcNAc", "procedure,_shortened": "as §1"}}, "note": "The entries come from a sample that favours the strongest signals as a whole.", "data": [{"substance": "SiiE (Salmonella typhimurium), A0A0H3NVH0", "values": [{"measurement": "glycan array binding signal (z-score)", "setting": "[1]", "result": -0.019}, {"measurement": "glycan array binding signal (z-score)", "setting": "[2]", "result": 1}, {"measurement": "glycan array binding signal (z-score)", "setting": "[3]", "result": 1.25}]}, {"substance": "LcI (Legionella pneumophila)", "values": [{"measurement": "glycan array binding signal (z-score)", "setting": "[4]", "result": -0.301}, {"measurement": "glycan array binding signal (z-score)", "setting": "[5]", "result": -0.427}, {"measurement": "glycan array binding signal (z-score)", "setting": "[6]", "result": 0.164}, {"measurement": "glycan array binding signal (z-score)", "setting": "[7]", "result": 2.06}]}, {"substance": "SpGH101 (Streptococcus pneumoniae), Q8DR60", "values": [{"measurement": "glycan array binding signal (z-score)", "setting": "[8]", "result": -0.12}]}, {"substance": "Actinohivin (Actinomycete K97)", "values": [{"measurement": "glycan array binding signal (z-score)", "setting": "[5]", "result": 0.857}, {"measurement": "glycan array binding signal (z-score)", "setting": "[9]", "result": -0.143}]}, {"substance": "Epa22", "values": [{"measurement": "glycan array binding signal (z-score)", "setting": "[10]", "result": -0.341}, {"measurement": "glycan array binding signal (z-score)", "setting": "[11]", "result": 1.84}, {"measurement": "glycan array binding signal (z-score)", "setting": "[12]", "result": -0.54}, {"measurement": "glycan array binding signal (z-score)", "setting": "[13]", "result": 0.068}]}, {"substance": "GspB (Streptococcus gordonii), Q939N5", "values": [{"measurement": "glycan array binding signal (z-score)", "setting": "[14]", "result": 0.192}, {"measurement": "glycan array binding signal (z-score)", "setting": "[15]", "result": -0.616}]}, {"substance": "BambL (Burhholderia ambifaria), Q0B4G1", "values": [{"measurement": "glycan array binding signal (z-score)", "setting": "Fuc(a1-3)GlcNAc", "result": 7.79}, {"measurement": "glycan array binding signal (z-score)", "setting": "[3]", "result": -0.021}]}, {"substance": "AgI/II Vhelical-GFP (Streptococcus mutans)", "values": [{"measurement": "glycan array binding signal (z-score)", "setting": "[10]", "result": -0.293}, {"measurement": "glycan array binding signal (z-score)", "setting": "[5]", "result": -0.218}, {"measurement": "glycan array binding signal (z-score)", "setting": "[16]", "result": -0.212}, {"measurement": "glycan array binding signal (z-score)", "setting": "[17]", "result": -0.146}, {"measurement": "glycan array binding signal (z-score)", "setting": "[18]", "result": 2.49}, {"measurement": "glycan array binding signal (z-score)", "setting": "[8]", "result": 2.31}]}, {"substance": "AgI/IIC123-GFP (Streptococcus mutans)", "values": [{"measurement": "glycan array binding signal (z-score)", "setting": "[1]", "result": -0.047}, {"measurement": "glycan array binding signal (z-score)", "setting": "[19]", "result": -0.259}, {"measurement": "glycan array binding signal (z-score)", "setting": "[16]", "result": -0.549}, {"measurement": "glycan array binding signal (z-score)", "setting": "[7]", "result": 2.18}, {"measurement": "glycan array binding signal (z-score)", "setting": "[18]", "result": 4.84}, {"measurement": "glycan array binding signal (z-score)", "setting": "[3]", "result": -0.357}]}]}
